The values that follow come from PubChem BioAssay (NCI).

Common to all, as to experiment: NCI-60 one-dose screen, 48 h (100 = growth as untreated, 0 = no growth, -100 = all killed)
Test [1] has as its system SR leukemia. To be noted: 10 µM unless noted.
Test [2] relates to RPMI-8226 leukemia. To be noted: 10 µM unless noted.
Test [3] deals with OVCAR-8 ovarian. The settings on record: 10 µM unless noted.
For test [4], the system named is OVCAR-5 ovarian. The settings on record: 10 µM unless noted.
Test [5] relates to OVCAR-4 ovarian. The settings on record: 10 µM unless noted.
Test [6] relates to SK-OV-3 ovarian. To be noted: 10 µM unless noted.
Test [7] has as its system IGROV1 ovarian. To be noted: 10 µM unless noted.
Test [8] relates to OVCAR-3 ovarian. To be noted: 10 µM unless noted.
Test [9] concerns HS 578T breast. The settings on record: 10 µM.
In test [10] the test system is NCI/ADR-RES ovarian. To be noted: 10 µM unless noted.
In test [11] the test system is BT-549 breast. The settings on record: 10 µM unless noted.
For test [12], the system named is MDA-MB-435 melanoma. To be noted: 10 µM unless noted.
The subject of test [13] is SW-620 colon. To be noted: 10 µM unless noted.
Test [14] concerns MCF7 breast. The settings on record: 10 µM unless noted.
The subject of test [15] is HCT-116 colon. To be noted: 10 µM unless noted.
Test [16] relates to HCC-2998 colon. To be noted: 10 µM unless noted.
Test [17] has as its system KM12 colon. To be noted: 10 µM unless noted.
Test [18] has as its system T-47D breast. To be noted: 10 µM unless noted.

This is part of a sample that, as a whole, favours compounds with a hit. Of some 83,000 tested, about 20% had one in any assay.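 96-well plates, one dose, 48 hours. Percent growth reported; active if below 10.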 A number with no mark means an inactive call. Activity calls are given as the source filed them.

Regarding `CC(=O)O[C@H]1[C@H](CC#CC#CC[C@@H]2C[C@]3(C)[C@H]4CC=C5[C@H]6[C@@H](C)[C@H](C)CC[C@]6(C(=O)NCCN(CCN)CCN)CC[C@@]5(C)[C@]4(C)CC[C@H]3C(C)(C)[C@H]2OC(C)=O)C[C@]2(C)[C@H]3CC=C4[C@H]5[C@@H](C)[C@H](C)CC[C@]5(C(=O)NCCN(CCN)CCN)CC[C@@]4(C)[C@]3(C)CC[C@H]2C1(C)C`, the growth is 53.9% in test [1]; 26.6% in test [2]; 3.13% (active) in [3]; 54.6% in test [4]; 97.4% in test [5]; 89.2% in test [6]. Besides, the growth was 62.3% in test [7]; 89% in [8]; 70.6% in test [9]; 49.2% in test [10]; 99.9% in test [11]; 64.7% in [12]. Besides, the growth in test [13] was 64%; in test [14], -0.0516% (active); in test [15], 75.5%; in test [16], 72.3%; in test [17], 86.1%.
With `Fc1[nH]nc2ccc([C@@H]3Nc4ccc5[nH]ncc5c4[C@H]4C5CCC(C5)[C@@H]34)cc12` (some centres undefined), the growth in test [1] is 42%; in test [2], 18.2%; in [3], 40%; in test [4], 54.3%; in test [5], 54.6%; in test [6], 39.7%. Moreover, the growth is 43.1% in test [7]; 1.83% (active) in test [8]; 34.8% in test [9]; 15.2% in [10]; 53.2% in [11]; -42.5% (active) in test [12]. Also, the growth was 23.9% in test [13]; 21.2% in test [14]; 21% in [15]; 58.2% in [16]; 20.7% in test [17].
With `CC(=O)c1nn(-c2ccccc2)/c(=N\N=C\c2coc3ccc(F)cc3c2=O)s1`, the growth in [1] is 96.2%; in [2], 91.9%; in [3], 107%; in test [4], 110%; in [5], 108%; in [6] it was 98.9%. The growth is 87.2% in test [7]; 111% in test [8]; 95.1% in test [9]; 104% in test [10]; 105% in [11]; 103% in [12]. Further, the growth in test [13] is 98.7%; in test [14], 90.3%; in test [15], 96%; in test [16], 111%; in test [17] it was 101%.
For `Nc1nc2ccc([C@@H]3Nc4ccc5[nH]ncc5c4[C@H]4[C@H]5CCC(C5)[C@H]43)cc2s1`, the growth in [1] is 51.1%; in test [2], 19.5%; in test [3], 37.5%; in test [4], 21.3%; in [5], 14.4%; in [6], -17.5% (active). The growth in test [7] was 33.3%; in test [8], -6.66% (active); in test [9], 8.66% (active); in test [10], 17.4%; in [11] it was 36.7%; in test [12], -62.4% (active). Moreover, the growth in test [13] was -3.94% (active); in [14] it was -0.0226% (active); in test [15], 12.1%; in [17] it was 3.63% (active).
Take `Oc1c(-c2cc(C(F)(F)F)[nH]n2)cc(Cl)c(OCc2ccc(Cl)cc2)c1-c1ccc(Cl)c(C(F)(F)F)c1`: the growth was 15.2% in test [1]; -27.9% (active) in test [2]; 9.67% (active) in test [3]; 30.3% in [4]; 19% in [5]; 6.29% (active) in test [6]. The growth is 19.8% in test [7]; 10.5% in test [8]; 5.31% (active) in test [9]; 9.38% (active) in test [10]; -11.9% (active) in [11]; -16.9% (active) in test [12]. Further, the growth is 8.41% (active) in [13], 2.3% (active) in [14], 12.7% in [16] and 1.97% (active) in [17].
With `NS(=O)(=O)c1ccc(N2N=C(c3ccc(Br)cc3)CC2c2cn(-c3ccccc3)nc2-c2ccc(Cl)cc2)cc1` (centres undefined), the growth in test [1] is 72%; in [2] it was 74%; in test [3] it was 90.6%; in test [4] it was 102%; in [5], 93.7%; in [6], 94.7%. The growth was 93.8% in test [7]; 95.1% in [8]; 100% in [9]; 86.6% in [10]; 69.2% in [18]; 79.6% in test [12]. The growth in test [13] is 96.1%; in test [14], 53.1%; in test [15], 63%; in test [17], 74.9%.
Regarding `COc1ccc2[nH]cc(/C=C3\C(=O)Nc4ccccc43)c2c1`, the growth in [1] was 2.21% (active); in test [2], 31.3%; in test [3] it was 31.9%; in test [4], 52.9%; in [5], 54.6%; in test [6], 38.9%. In addition, the growth in test [7] is -21.9% (active); in test [8] it was 35.5%; in [9] it was 33.2%; in test [10] it was 23.1%; in [11] it was 48.5%; in [12], -41.6% (active). Moreover, the growth is 11.4% in test [13]; 16.3% in test [14]; 17.9% in [15]; 36% in test [16]; 13.7% in test [17].
Consider `CNCc1cccc2c1OCCOCCOCCC(C)S(=O)(=O)c1ccc(cc1)-c1cnc(N)c(n1)C(=O)N2` (centres undefined), for which the growth is -19.2% (active) in test [1]; 54.8% in test [2]; 2.48% (active) in [3]; 115% in test [4]; 75.5% in test [5]; 23.2% in test [6]. In addition, the growth in test [7] is 28.2%; in test [8] it was 25.7%; in test [9] it was 0.126% (active); in [10] it was 91.6%; in test [18], 32.8%; in [11], 43.9%. The growth was 42.8% in [12], -2.15% (active) in test [15], 79% in test [16] and 47.5% in test [17].
With `CCSc1ccc([C@@H]2[C@@H](N)C(=O)N2c2cc(OC)c(OC)c(OC)c2)cc1`, the growth in [1] is 14.4%; in test [2], 18%; in test [3] it was 32.4%; in test [4], 42.7%; in [5], 54.4%; in test [6], 44%. Also, the growth in [7] is 47.9%; in [8] it was -23.8% (active); in test [9], 34.5%; in test [10] it was 3.99% (active); in test [11] it was 32.7%; in test [12] it was -59.7% (active). Moreover, the growth in test [13] is 25.8%; in test [14] it was 19.6%; in test [15], 10.2%; in test [16], 31.2%; in test [17] it was 19.4%.
